# Test results reported in PubChem BioAssay (NCATS).
# Records with an inconclusive call do not appear. Where a call stands in place of a potency, no number is given. The source made the active and inactive calls. Unless noted, calls come from the whole dose curve; as a rule, active = well fitted curve in the direction sought with a large enough effect; inconclusive = small, poorly fitted or top-dose-only effect, or another doubt; inactive = no such curve, though single readings can be large; an effect the other way counts as inactive or inconclusive.
# Legend:
# [1] = biological target: Voltage-gated inwardly rectifying potassium channel KCNH2 (Homo sapiens) (UniProt Q12809); assay: qHTS Assay for Small Molecule Inhibitors of the Human hERG Channel Activity (AID 588834);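 note: top concentration of the series differs between compounds; lower thallium flux fluorescence means stronger hERG block; nearly all actives have a fitted effect of over 50% in size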
# Voltage-gated inwardly rectifying potassium channel KCNH2 (Homo sapiens), sequence (Q12809 whole entry, looked up): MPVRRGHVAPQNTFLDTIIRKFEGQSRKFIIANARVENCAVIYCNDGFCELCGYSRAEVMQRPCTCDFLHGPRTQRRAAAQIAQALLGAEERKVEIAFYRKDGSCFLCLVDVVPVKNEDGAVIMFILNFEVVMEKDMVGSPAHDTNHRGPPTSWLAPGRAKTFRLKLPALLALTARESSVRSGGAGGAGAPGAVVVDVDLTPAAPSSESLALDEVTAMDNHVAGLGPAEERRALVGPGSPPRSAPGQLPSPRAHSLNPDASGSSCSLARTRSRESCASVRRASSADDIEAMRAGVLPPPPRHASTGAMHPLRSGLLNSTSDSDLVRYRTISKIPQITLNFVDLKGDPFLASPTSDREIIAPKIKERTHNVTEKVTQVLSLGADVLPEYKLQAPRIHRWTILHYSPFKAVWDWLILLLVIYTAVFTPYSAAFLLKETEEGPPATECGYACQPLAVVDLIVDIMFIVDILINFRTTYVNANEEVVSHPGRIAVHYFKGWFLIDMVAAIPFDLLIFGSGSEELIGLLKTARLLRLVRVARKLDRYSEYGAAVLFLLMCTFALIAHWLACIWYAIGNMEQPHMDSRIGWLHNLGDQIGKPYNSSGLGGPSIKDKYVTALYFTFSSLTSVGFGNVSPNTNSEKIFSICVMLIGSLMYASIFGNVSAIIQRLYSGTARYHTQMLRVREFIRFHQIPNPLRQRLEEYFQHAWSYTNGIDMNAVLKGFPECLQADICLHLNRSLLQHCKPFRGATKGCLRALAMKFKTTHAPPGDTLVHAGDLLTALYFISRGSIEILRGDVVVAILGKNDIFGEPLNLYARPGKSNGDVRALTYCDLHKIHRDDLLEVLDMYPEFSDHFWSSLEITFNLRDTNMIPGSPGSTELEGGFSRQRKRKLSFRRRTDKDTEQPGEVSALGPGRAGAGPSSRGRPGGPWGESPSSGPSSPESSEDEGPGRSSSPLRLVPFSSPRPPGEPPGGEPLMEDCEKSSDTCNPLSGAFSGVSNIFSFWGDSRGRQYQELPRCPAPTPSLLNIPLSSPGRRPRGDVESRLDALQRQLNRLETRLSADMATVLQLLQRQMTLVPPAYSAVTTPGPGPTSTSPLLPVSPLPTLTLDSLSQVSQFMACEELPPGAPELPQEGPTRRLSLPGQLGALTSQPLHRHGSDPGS
# In short: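 Kinetic FDSS fluorescence; U2OS + hERG BacMam (~100 virus particles/cell); FluxOR Tl+ flux; ~10 min cpd; AC50 (Hill).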
# [2] = biological target: Luciferin 4-monooxygenase (Photinus pyralis) (UniProt P08659); assay: Biochemical firefly luciferase enzyme assay for NPC (AID 624030);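 note: purified P. pyralis luciferase at 10 nM with luciferin and ATP substrate; nearly all actives have a fitted effect of over 70% in size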
# Luciferin 4-monooxygenase (Photinus pyralis), sequence (P08659 whole entry, looked up): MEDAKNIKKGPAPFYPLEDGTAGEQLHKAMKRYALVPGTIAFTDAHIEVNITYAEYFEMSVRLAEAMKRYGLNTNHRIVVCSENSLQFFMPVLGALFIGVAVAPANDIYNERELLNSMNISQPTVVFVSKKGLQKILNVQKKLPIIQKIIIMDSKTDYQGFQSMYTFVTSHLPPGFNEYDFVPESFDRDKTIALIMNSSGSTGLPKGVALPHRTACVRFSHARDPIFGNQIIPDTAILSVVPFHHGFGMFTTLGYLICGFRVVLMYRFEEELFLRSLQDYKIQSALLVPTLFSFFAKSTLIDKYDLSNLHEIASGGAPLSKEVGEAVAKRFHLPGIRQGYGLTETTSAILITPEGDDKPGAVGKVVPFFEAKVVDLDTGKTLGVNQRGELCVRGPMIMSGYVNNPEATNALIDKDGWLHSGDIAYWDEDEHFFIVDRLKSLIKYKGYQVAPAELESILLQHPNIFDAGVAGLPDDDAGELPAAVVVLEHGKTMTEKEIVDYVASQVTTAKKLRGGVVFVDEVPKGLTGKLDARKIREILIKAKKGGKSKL
# In short: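 Counter-screen for direct inhibition of the luciferase enzyme by approved-drug library compounds, run at 10 nM enzyme in 50 mM Tris acetate (final). Luminescence was read within 5 min of enzyme-buffer addition and normalized to PTC124 versus DMSO (0%).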
# [3] = S16 Schwann cell viability assay (CellTiter-Glo assay) (AID 624031);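 note: cellular ATP luminescence as a viability measure; nearly all actives have a fitted effect of over 70% in size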
# In short: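 Native S16 Schwann cells (rat), serum-containing medium, overnight attachment then 24 h drug exposure at 37 °C/5% CO2. CellTiter-Glo ATP signal; normalized to cell-free and vehicle wells.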
# [4] = S16 Schwann cell PMP22 intronic element firefly luciferase assay (AID 624032); note: nearly all actives have a fitted effect of over 30% in size; note: potency is the fitted concentration of half-maximal effect
# In short: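 Rat S16 Schwann cells stably carrying a PMP22 intronic element-driven Fluc reporter were seeded overnight, then exposed to compounds for 24 h at 37 °C. Luminescence was normalized to PTC124 (positive control) and DMSO (0% activity).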
# [5] = Cytotoxicity counterscreen for NFkB agonists and antagonists (AID 624476);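 note: cells exposed to compound for 48 hours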; note: potency is the fitted concentration of half-maximal effect
# [6] = qHTS Assay for Identification of Small Molecule Agonists for NFkB Signaling Pathway. (AID 624478);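 note: compounds tested together with TNF alpha at its EC50 of 10 pM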
# In short: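 ME-180 cervical carcinoma, stable NFkB-RE beta-lactamase reporter; 1000 cells/well, overnight attachment; cpd + TNF alpha 10 pM final, 5 h 37 C; LiveBLAzer 2 h RT; FRET 460/530 nm, ex 405 nm.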
# [7] = qHTS Assay for Identification of Small Molecule Antagonists for NFkB Signaling Pathway. (AID 624479; calls by dose curve;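 note: pathway stimulated with TNF alpha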; note: potency is the fitted concentration of half-maximal effect)
# [8] = Cell Proliferation Assay against the TMD8 Cell Line (AID 651645); details: TMD8 DLBCL cell line proliferation/viability; at 46.1 µM (top of the series);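 note: cells exposed to compound for 48 h before reading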
# In short: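 Viability by CellTiter-Glo after 48 h compound exposure of 500 log-phase TMD8 cells per well (RPMI, 5% FBS). Percent activity scaled between DMSO (100%) and 9.2 uM final bortezomib (0%).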
# [9] = Cell Proliferation Assay against the HBL1 Cell Line (AID 651646); details: HBL1 DLBCL cells; at 46.1 µM (top of the series);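 note: cells exposed to compound for 48 h before reading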
# In short: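 500 log-phase HBL1 cells per well in phenol red-free RPMI with 5% FBS were treated with compounds for 48 h at 37 °C, 5% CO2. Viability was read by CellTiter-Glo luminescence, normalized to DMSO (100%) and 9.2 uM bortezomib final (0%).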
# [10] = Cell Proliferation Assay against the TMD8 Cell Line (Caspase readout at 16 hrs) (AID 651712); note: potency is the fitted concentration of half-maximal effect
# In short: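 TMD8 cells (500/well) in phenol-red-free RPMI with glutamine, 5% FBS, were exposed to compounds for 16 h at 37 °C. Caspase 3/7 activation was read by Caspase-Glo luminescence; percent activity normalised to DMSO (0%) and 9.2 uM bortezomib final (100%).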
# [11] = S16 Schwann cell PMP22 intronic element beta-lactamase assay (AID 624044; calls by dose curve; note: nearly all actives have a fitted effect of over 15% in size)
# In short: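 Rat S16 Schwann cells with beta-Lac driven by a PMP22 intronic element, compound-treated 24 h at 37 °C. LiveBLAzer FRET B/G read: 460 nm normalized to potassium clavulanate vs DMSO; 535 nm FRET as viability; concentration-effect curves classified.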
compound,measurement,setting,value
O=C(O)CO.[NH2-].[NH2-].[Pt+2],Potency,[1],inactive
same,Potency,[2],inactive
same,outcome,[3],inactive
same,Potency,[4],inactive
Nc1ccn([C@@H]2CS[C@H](CO)O2)c(=O)n1,Potency,[1],inactive
same,Potency,[2],inactive
same,outcome,[3],inactive
same,Potency,[4],inactive
COc1cc2c(Oc3ccc(-c4cnc(Nc5ccc(F)cc5)n(C)c4=O)cc3F)ccnc2cc1OCCCN1CCOCC1,Potency,[5],29.6 µM (active)
same,outcome,[6],inactive
same,Potency,[7],18.8 µM (active)
same,viability (% of control),[8],1.34%
same,"viability, percent of control",[9],1.76%
same,Potency,[10],16.6 µM (active)
CC=C1NC(=O)[C@H]2CSSCCC=C[C@H](CC(=O)N[C@H](C(C)C)C(=O)N2)OC(=O)[C@H](C(C)C)NC1=O,Potency,[5],0.0935 µM (active)
same,outcome,[6],inactive
same,Potency,[7],inactive
same,viability (% of control),[8],4.33%
same,"viability, percent of control",[9],3.6%
O=c1[nH]c(=O)n(C2CCCO2)cc1F (stereo unspecified),Potency,[2],inactive
same,outcome,[3],inactive
same,Potency,[4],inactive
same,Potency,[11],inactive
CC(C)(C)NC(=O)[C@H]1CN(Cc2cccnc2)CCN1C[C@@H](O)C[C@@H](Cc1ccccc1)C(=O)N[C@H]1c2ccccc2C[C@H]1O,Potency,[1],inactive
same,Potency,[2],inactive
same,Potency,[4],36.1 µM (active)
same,Potency,[11],inactive
CN[C@H]1CCc2cc(OC)c(OC)c(OC)c2-c2ccc(OC)c(=O)cc21,Potency,[1],inactive
Cc1cnc(-c2cnc(NCCNc3ccc(C#N)cn3)nc2-c2ccc(Cl)cc2Cl)[nH]1,Potency,[5],inactive
same,outcome,[6],inactive
same,Potency,[7],14.9 µM (active)
same,viability (% of control),[8],9.76%
same,"viability, percent of control",[9],22.7%
C=C1C(=CC=C2CCC[C@]3(C)[C@@H]([C@H](C)C=C[C@H](C)C(C)C)CC[C@@H]23)C[C@@H](O)C[C@@H]1O,Potency,[2],inactive
same,Potency,[7],21.1 µM (active)
COc1cc2c(Oc3ccc(NC(=O)C4(C(=O)Nc5ccc(F)cc5)CC4)cc3F)ccnc2cc1OCCCN1CCOCC1,Potency,[5],16.6 µM (active)
same,outcome,[6],inactive
same,Potency,[7],16.8 µM (active)
same,viability (% of control),[8],2.25%
same,"viability, percent of control",[9],3.9%
same,Potency,[10],inactive
